Luc counter – counter-screen: inhibitors of Kinase-Glo firefly luciferase; Q27757; Kinase-Glo luciferase, ATP luminescence, 8 min; Potency, µM (top dose mostly 38.3 µM), without a hit: top-dose activity change, negative = inhibition, usual class: inhibitors; 0.28% of 200,000 active; note: % is set by controls: 0 for no effect and ±100 for the full control effect; nearly all actives have a fitted effect of over 60% in size
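Recombinant Kinase-Glo luciferase, 10 uM ATP (linear range), luciferin; imidazole pH 7.2 / KCl / MgCl2 / Tween / BSA buffer; 8 min RT; luminescence.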
ALDH1A1 block – inhibitors of human aldehyde dehydrogenase 1A1 | Potency, µM (doses to about 75.3 µM), without a hit: top-dose activity, negative = inhibition, most hits filed as inhibitors | P00352 | Purified ALDH1A1, NADH fluorescence, propionaldehyde substrate | AID 1030 | 7.3% of 220,000 active; active = well fitted inhibition curve with a large enough effect, not every such curve was filed as active; inconclusive = small, poorly fitted or top-dose-only effect, or another doubt; inactive = no such curve, though single readings can be large or run the other way;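 note: plate controls were no enzyme wells and a reference inhibitor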
HTT cytoprotect – Huntington cell model cytoprotection by ATP luminescence | PC12 HTT-Q103 induced, cytoprotection, ATP luminescence, 40 h | Potency, µM (titrated, usually from 56.4 µM), for the others: cytoprotection (ATP increase), actives largely listed as activators | 0.14% of 230,000 active | AID 1471; note: % of control where 0% means no effect; nearly all actives have a fitted effect of over 45% in size
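ATP quantification (ATPlite) reports survival of PC12 cells in which tebufenozide, 100 nM final, switches on Htt exon 1 with 103 glutamines linked to GFP; compounds are titrated.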
HttQ103 aggreg – inhibitors of mutant huntingtin aggregate formation in PC12 cells | PC12 HttQ103-GFP aggregates, Acumen cytometry, 40 h | Potency, µM (series often up to 46.1 µM), without a hit: at the top dose activity change, negative = inhibition, usual class: inhibitors | 1.1% of 220,000 active; note: % is set by controls: 0 for no effect and ±100 for the full control effect; nearly all actives have a fitted effect of over 60% in size
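Ecdysone-promoter PC12 model expressing HTT exon 1 Q103 fused to GFP, induced by tebufenozide at 100 nM final. Compounds titrated; aggregates sized 1–25 µm scored on a 488 nm laser cytometer.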
HPGD inh – blocks human HPGD enzyme activity | 4.3% of 150,000 active | purified HPGD, NADH fluorescence kinetic, PGE2 substrate | Potency, µM, without a hit: at the top dose activity change, negative = inhibition, actives largely listed as inhibitors | AID 894; active = well fitted inhibition curve with a large enough effect, not every such curve was filed as active; inconclusive = small, poorly fitted or top-dose-only effect, or another doubt; inactive = no such curve, though single readings can be large or run the other way; note: % is set by controls: 0 for no effect and ±100 for the full control effect
Target sequence (P15428 whole entry, looked up): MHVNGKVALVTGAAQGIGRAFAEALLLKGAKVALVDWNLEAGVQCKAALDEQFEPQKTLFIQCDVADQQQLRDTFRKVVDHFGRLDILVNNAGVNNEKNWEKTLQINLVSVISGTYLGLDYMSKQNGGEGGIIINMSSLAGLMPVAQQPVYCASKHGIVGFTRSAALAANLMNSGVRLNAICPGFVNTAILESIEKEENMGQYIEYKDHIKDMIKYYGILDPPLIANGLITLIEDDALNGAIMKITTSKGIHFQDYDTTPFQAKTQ
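NADH formation kinetics: reaction with 30 uM PGE2 and 1 mM NAD+ (final), 20 nM enzyme, Tris-HCl pH 8 with Tween 20, after 15 min compound preincubation at room temperature. Fluorescence change, last versus first of five reads.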
Lamin A splicing – LMNA splicing modulation | HeLa LMNA splicing GFP/RFP minigene ratio, 48 h | Potency, µM (doses to about 46.1 µM), for the others: at the highest dose ratio change, negative = inhibition, actives largely listed as inhibitors | 0.01% of 200,000 active; active = well fitted inhibition curve with a large enough effect in the signal ratio, with a control signal flat, not every such curve was filed as active; inconclusive = small, poorly fitted or top-dose-only effect, or effect the other way, or a change in a side signal; the % refers to the signal ratio; note: % is set by controls: 0 for no effect and ±100 for the full control effect
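S3 HeLa stable clones carrying a lamin A-EGFP splicing minigene plus DsRed2 were seeded at 600 cells/well in Opti-MEM with 2% FBS, pin-dosed and incubated 48 h at 37°C. Acumen cytometry (488 nm) gave the GFP/RFP total-intensity ratio.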
The depositor's hits bear a star; ? = inconclusive; / = no result shown; [ ] = dose if it differs, or a comment. Shown are actives, neighbours in structure and some others; about 9% of the full set was active somewhere. Unless noted, calls come from the whole dose curve; as a rule, active = well fitted curve in the direction sought with a large enough effect; inconclusive = small, poorly fitted or top-dose-only effect, or another doubt; inactive = no such curve, though single readings can be large; an effect the other way counts as inactive or inconclusive. Potency is the fitted concentration of half-maximal effect.

SMILES	Luc counter	ALDH1A1 block	HTT cytoprotect	HttQ103 aggreg	HPGD inh	Lamin A splicing
O=C(CCNc1cc(Cl)cc(Cl)c1)c1cccs1	0%	1.6µM*	-1%	-8%	-25%	?
CN(c1ccccc1)S(=O)(=O)c1cccc(C(=O)NCCc2ccc(O)c(O)c2)c1	7%	28µM*	15%	?	/	-24%[46 µM]
Cc1ccccc1SCc1noc(C(=O)NCC2CCCO2)c1C(=O)O (centres undefined)	5%	5%	-10%	7%	-13%	8%[0.0737 µM]
Cc1cccc(NC(=O)CSc2nc3[nH]ncc3c(=O)n2-c2ccccc2)c1	-7%	4.5µM*	/	-2%	-11%	3%
O=C(Nc1ccon1)c1ccc2c(c1)OCO2	-9%	-10%	1%[10 µM]	?	18µM*	-12%
CCCC[C@@H]1C[C@H]1C(NC(=O)Cc1ccccc1)c1ccc(-c2ccccc2)cc1 (some centres undefined)	-1%	1%	-14%	/	-12%	/
CCN(CC)c1ccc(/C=N/NC(=O)OC)c(O)c1	-4%	?	-51%	-2%	?	0%
Cc1cc(C)nc(-n2nc(C)cc2NC(=O)CNCc2ccccc2)n1	-7%	8.9µM*	-6%	14%	-11%	-1%
O=C(Cn1cnc2c(nnn2Cc2ccccc2F)c1=O)NCc1ccco1	0%	-2%	-28%	28%	32µM*	16%
COc1ccc2c(CC(=O)Nc3ccccc3N3CCOCC3)coc2c1	/	?	4%[10 µM]	6%[9.22 µM]	/	-13%[46 µM]
CCc1ccc(NC(=S)Nc2cc(C(=O)O)ccc2N2CC3CC(C2)c2cccc(=O)n2C3)cc1 (centres undefined)	1%	18µM*	7%	15%	/	8%[9.22 µM]
O=C(O)/C=C/c1ccccc1[N+](=O)[O-]	/	/	13%[10 µM]	5%[9.22 µM]	/	/
CCc1ccc(-c2csc(NC(=O)Oc3ccccc3)n2)cc1	/	-2%	9%[10 µM]	13%[9.22 µM]	/	-17%
O=C(C1CC1)N1CCCN(C(=O)C2CC2)CC1	-4%	-5%	1%	7%[9.22 µM]	-1%	2%
c1ccc(N2CCN(Cc3ccnc4ccccc34)CC2)cc1	1%	16µM*	6%	-7%	-14%	?
COC(=O)c1ccc(CN2CCN(CC(C)C)C(CCO)C2)cc1 (centres undefined)	/	/	27%[10 µM]	7%[9.22 µM]	/	/
CCCN1C[C@@H](CSC)C[C@H]2c3cccc4[nH]cc(c34)C[C@@H]21	/	/	18%[1.9 µM]	/	/	/
COc1ccc(NS(=O)(=O)c2cc(C)ccc2NC(=O)c2cc(C)oc2C)cc1	0%	7.9µM*	-71%[10 µM]	?	-18%	?
CC(C(=O)NC1CCCC1)N1CCN(Cc2ccccc2)CC1 (centres undefined)	-1%	3.5µM*	-21%	7%	/	/
CC(C)NC(=O)c1ccc(COCC(F)(F)C(F)F)cc1	-2%	3%	-19%	2%	-20%	9%
Cc1c(N=Nc2ccc(O)cc2)c(=O)n(-c2ccccc2)n1C	-4%	6%	-17%	-12%	/	/
COc1ccc(NC(=S)N2CCN(C(=O)c3ccccc3)CC2)cc1	4%	?	-27%	-9%	/	-13%[46 µM]
CCOc1cc2c3c(c1)C(C)=CC(C)(C)N3C(=O)C2=O	-5%	?	/	/	/	-19%[46 µM]
CCN(CC)C(=O)C1=C(C)NC(=S)NC1c1ccc(C)s1 (centres undefined)	4%	8.9µM*	5%[10 µM]	22%	/	4%[46 µM]
CNS(=O)(=O)c1cccc(C(=O)OCC(=O)Nc2sc3c(c2C#N)CCCCC3)c1	/	25µM*	0%[10 µM]	22%	/	-15%
Cc1ccc(NC(=O)c2ccc(Nc3c([N+](=O)[O-])cc([N+](=O)[O-])cc3[N+](=O)[O-])cc2)cc1	-1%	0.56µM*	/	?	-7%	?
Cc1ccc(C(=O)NC(=S)Nc2ccc(NC(=O)c3cccs3)cc2)cc1[N+](=O)[O-]	1%	13µM*	9%[10 µM]	7%	-13%	-2%
COc1ccc(C(=O)N2CCN(Cc3cc(OC)c(O)c(OC)c3)CC2)cc1OC	/	22µM*	-30%[10 µM]	24%	/	-7%
Cc1ccc(C(=O)N/C(=C\c2ccco2)C(=O)NCCc2c[nH]c3ccccc23)cc1	-1%	-10%	/	9%	0%	-2%
